Experimental data as given in paper PMC7862700, “An all-to-all approach to the identification of sequence-specific readers for epigenetic DNA modifications on cytosine”.

How the values were obtained:
Test in all cases: DAPPL (digital affinity profiling via proximity ligation, sequencing); 10 mM Tris-HCl pH 7.5, 50 mM NaCl, 1 mM DTT, 4% glycerol, room temperature, 30 min; GST-TFs on glutathione beads, 16-mer random dsDNA library, 0.1% formaldehyde crosslink after washing; high values mean tight binding
[1] = target: T1, FLI1 (Homo sapiens, UniProt Q01543 1-452); conditions: protein: recombinant; tags: N-terminal GST; dsDNA, one strand shown
T1 sequence: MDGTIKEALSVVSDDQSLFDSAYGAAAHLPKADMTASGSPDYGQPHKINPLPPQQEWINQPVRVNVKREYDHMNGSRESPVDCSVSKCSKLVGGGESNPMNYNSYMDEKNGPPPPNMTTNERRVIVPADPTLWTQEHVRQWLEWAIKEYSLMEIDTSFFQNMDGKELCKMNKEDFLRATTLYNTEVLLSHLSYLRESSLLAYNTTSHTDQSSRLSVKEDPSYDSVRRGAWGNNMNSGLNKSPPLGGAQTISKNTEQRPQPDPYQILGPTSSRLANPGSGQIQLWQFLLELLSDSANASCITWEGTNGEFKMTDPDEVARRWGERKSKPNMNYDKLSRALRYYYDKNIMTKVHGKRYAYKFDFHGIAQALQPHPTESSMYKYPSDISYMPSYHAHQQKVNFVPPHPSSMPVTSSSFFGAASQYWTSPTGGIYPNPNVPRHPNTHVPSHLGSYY
In short: (§1)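 Human transcription factors fused to GST were expressed in yeast, captured on glutathione beads, given DNA barcodes and pooled with a GST-only negative control. Pools were incubated with 200 nmole of a 16-mer random double-stranded DNA library in Tris/NaCl/DTT/glycerol buffer at room temperature for 30 min. They were then washed, crosslinked with 0.1% formaldehyde, proximity-ligated (BsaI/T4 ligase, 1 h, 37 °C), PCR-amplified and sequenced on an Illumina NextSeq500. Binding signal is each 6-mer's read frequency for a factor divided by its frequency for the GST control.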

[2] = target: T2, ELK1 (Homo sapiens, UniProt P19419 1-428); conditions: protein: recombinant; tags: N-terminal GST; dsDNA, one strand shown
T2 sequence: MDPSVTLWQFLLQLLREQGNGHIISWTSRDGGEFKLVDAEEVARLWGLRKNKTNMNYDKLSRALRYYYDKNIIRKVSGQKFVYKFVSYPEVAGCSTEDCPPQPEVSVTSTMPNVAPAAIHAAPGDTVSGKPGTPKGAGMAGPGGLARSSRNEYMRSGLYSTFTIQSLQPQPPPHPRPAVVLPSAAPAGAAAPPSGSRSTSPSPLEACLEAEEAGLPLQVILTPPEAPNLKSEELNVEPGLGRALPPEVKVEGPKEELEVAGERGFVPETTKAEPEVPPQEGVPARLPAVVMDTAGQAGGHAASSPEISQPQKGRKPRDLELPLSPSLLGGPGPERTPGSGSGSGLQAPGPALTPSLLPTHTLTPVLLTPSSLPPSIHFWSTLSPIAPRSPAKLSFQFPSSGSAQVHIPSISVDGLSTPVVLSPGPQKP
In short: as §1

[3] = target: T3, GABPA (Homo sapiens, UniProt Q06546 1-454); conditions: protein: recombinant; tags: N-terminal GST; dsDNA, one strand shown
T3 sequence: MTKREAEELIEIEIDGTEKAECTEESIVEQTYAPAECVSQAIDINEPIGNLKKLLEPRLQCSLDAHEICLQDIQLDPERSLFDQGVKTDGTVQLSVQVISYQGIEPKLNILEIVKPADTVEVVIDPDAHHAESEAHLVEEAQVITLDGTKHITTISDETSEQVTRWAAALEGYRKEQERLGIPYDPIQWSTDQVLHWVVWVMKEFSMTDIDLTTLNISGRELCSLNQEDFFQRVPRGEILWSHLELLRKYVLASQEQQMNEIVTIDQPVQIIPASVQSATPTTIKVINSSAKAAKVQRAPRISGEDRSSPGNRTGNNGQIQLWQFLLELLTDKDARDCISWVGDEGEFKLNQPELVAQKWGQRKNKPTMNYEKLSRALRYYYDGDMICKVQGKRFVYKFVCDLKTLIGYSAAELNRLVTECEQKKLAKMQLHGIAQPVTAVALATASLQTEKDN
In short: as §1

[4] = target: T4, ERG (Homo sapiens, UniProt P11308 1-479); conditions: protein: recombinant; tags: N-terminal GST; dsDNA, one strand shown
T4 sequence: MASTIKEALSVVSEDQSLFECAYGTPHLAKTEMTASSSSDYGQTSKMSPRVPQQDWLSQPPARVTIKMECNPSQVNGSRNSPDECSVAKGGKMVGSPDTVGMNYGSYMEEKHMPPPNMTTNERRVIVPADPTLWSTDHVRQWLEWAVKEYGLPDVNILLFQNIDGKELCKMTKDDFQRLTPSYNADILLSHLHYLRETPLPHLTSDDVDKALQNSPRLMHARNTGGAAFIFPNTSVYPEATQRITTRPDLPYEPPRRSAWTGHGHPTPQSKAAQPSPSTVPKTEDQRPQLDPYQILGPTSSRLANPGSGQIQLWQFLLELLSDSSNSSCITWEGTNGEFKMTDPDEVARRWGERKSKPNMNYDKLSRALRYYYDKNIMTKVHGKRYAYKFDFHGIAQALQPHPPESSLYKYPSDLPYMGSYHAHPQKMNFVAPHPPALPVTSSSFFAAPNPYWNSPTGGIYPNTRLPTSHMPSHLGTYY
In short: as §1

[5] = target: ELF1 (Homo sapiens, UniProt P32519 1-619); conditions: protein: recombinant; tags: N-terminal GST; dsDNA, one strand shown
Sequence of ELF1 (P32519 whole entry): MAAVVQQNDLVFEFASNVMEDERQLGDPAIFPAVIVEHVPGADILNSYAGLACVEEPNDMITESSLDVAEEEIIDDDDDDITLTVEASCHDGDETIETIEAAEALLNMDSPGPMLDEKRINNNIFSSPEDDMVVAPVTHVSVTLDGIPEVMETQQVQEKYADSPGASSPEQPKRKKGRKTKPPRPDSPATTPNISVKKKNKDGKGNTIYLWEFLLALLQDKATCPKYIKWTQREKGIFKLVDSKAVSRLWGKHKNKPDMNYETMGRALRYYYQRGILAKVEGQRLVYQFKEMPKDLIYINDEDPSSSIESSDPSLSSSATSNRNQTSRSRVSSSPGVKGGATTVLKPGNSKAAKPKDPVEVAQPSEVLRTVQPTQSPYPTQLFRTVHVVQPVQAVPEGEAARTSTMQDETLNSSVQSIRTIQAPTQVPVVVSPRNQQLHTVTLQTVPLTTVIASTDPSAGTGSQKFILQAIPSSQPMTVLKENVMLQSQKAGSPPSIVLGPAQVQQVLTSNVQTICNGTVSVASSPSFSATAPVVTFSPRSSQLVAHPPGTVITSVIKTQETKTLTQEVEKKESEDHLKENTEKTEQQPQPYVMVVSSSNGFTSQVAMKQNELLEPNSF
In short: as §1

[6] = target: T5, EHF (Homo sapiens, UniProt Q9NZC4 1-300); conditions: protein: recombinant; tags: N-terminal GST; dsDNA, one strand shown
T5 sequence: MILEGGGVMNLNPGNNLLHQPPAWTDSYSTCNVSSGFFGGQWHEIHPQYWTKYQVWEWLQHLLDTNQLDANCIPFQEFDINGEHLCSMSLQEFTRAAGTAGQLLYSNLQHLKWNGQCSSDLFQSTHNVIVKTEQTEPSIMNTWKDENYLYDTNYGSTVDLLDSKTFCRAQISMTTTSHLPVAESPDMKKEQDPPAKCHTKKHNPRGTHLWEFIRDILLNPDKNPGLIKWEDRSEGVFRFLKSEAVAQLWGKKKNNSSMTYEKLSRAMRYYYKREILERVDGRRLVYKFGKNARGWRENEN
In short: as §1

[7] = target: SPI1 (Homo sapiens, UniProt P17947 1-270); conditions: protein: recombinant; tags: N-terminal GST; dsDNA, one strand shown
In short: as §1

[8] = target: SPIB (Homo sapiens, UniProt Q01892 1-262); conditions: protein: recombinant; tags: N-terminal GST; dsDNA, one strand shown
Sequence of SPIB (Q01892 whole entry): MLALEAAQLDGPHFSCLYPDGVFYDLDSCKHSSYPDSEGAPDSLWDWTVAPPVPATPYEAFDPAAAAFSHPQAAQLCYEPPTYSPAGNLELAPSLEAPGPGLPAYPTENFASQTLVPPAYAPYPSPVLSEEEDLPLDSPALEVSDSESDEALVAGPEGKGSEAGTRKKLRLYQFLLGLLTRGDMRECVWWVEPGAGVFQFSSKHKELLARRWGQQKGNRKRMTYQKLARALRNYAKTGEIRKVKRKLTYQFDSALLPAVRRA
In short: as §1

[9] = target: T6, ELK3 (Homo sapiens, UniProt P41970 1-407); conditions: protein: recombinant; tags: N-terminal GST; dsDNA, one strand shown
T6 sequence: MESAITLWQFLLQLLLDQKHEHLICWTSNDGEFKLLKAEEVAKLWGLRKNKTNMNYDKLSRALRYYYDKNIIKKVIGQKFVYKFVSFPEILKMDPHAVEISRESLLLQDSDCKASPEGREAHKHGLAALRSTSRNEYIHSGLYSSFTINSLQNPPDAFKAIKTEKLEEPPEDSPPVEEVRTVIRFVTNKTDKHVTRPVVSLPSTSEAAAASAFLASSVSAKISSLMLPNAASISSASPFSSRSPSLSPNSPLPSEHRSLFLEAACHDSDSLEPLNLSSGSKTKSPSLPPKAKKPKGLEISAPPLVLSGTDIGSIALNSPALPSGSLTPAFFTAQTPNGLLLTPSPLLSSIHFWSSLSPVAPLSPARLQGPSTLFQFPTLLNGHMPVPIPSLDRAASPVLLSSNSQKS
In short: as §1

[10] = target: T7, FEV (Homo sapiens, UniProt Q99581 1-238); conditions: protein: recombinant; tags: N-terminal GST; dsDNA, one strand shown
T7 sequence: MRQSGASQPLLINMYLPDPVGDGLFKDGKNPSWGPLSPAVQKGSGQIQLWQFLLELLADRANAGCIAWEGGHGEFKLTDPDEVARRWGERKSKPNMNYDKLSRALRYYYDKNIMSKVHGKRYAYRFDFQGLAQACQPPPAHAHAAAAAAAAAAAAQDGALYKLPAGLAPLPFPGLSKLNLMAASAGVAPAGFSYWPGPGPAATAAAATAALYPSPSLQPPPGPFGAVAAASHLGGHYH
In short: as §1

[11] = target: ETV5 (Homo sapiens, UniProt P41161 1-510); conditions: protein: recombinant; tags: N-terminal GST; dsDNA, one strand shown
Sequence of ETV5 (P41161 whole entry): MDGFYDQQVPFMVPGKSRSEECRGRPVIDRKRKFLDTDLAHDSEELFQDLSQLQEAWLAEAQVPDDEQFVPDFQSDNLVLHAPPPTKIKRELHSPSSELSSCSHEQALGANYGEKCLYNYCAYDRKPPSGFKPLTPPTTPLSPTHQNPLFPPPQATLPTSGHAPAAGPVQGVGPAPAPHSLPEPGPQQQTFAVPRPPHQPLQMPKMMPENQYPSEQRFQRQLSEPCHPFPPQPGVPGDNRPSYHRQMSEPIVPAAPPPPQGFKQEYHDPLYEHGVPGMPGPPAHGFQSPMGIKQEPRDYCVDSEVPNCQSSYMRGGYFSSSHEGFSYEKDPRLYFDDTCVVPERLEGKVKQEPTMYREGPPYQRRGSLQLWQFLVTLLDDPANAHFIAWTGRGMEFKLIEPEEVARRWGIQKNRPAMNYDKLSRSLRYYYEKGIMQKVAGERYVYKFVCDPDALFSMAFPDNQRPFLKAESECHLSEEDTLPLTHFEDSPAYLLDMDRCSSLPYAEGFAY
In short: as §1

[12] = target: HSF1 (Homo sapiens, UniProt Q00613 1-529); conditions: protein: recombinant; tags: N-terminal GST; chain copies: 3; dsDNA, one strand shown
Sequence of HSF1 (Q00613 whole entry): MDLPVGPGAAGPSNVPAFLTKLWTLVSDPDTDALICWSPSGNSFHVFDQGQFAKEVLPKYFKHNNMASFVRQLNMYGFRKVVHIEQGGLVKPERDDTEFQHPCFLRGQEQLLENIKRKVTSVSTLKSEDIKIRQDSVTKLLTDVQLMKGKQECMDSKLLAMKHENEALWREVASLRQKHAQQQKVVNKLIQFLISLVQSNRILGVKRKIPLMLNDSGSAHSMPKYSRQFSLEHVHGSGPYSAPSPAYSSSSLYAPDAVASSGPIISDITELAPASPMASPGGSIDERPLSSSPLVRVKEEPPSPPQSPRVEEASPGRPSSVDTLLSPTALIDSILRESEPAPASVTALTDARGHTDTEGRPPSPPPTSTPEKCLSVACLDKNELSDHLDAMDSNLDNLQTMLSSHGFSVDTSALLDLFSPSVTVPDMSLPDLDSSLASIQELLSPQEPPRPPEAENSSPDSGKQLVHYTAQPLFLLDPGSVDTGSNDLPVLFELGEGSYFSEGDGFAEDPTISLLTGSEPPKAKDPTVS
In short: as §1

[13] = target: T8, SPIC (Homo sapiens, UniProt Q8N5J4 1-248); conditions: protein: recombinant; tags: N-terminal GST; dsDNA, one strand shown
T8 sequence: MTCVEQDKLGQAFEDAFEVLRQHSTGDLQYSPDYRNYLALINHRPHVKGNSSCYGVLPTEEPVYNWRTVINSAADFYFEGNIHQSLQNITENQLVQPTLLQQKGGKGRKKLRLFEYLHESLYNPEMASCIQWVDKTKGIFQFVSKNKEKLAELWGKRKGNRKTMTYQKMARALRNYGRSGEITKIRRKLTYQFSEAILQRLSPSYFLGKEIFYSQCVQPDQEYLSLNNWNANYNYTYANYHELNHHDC
In short: as §1

[14] = target: ELF4 (Homo sapiens, UniProt Q99607 1-663); conditions: protein: recombinant; tags: N-terminal GST; dsDNA, one strand shown
Sequence of ELF4 (Q99607 whole entry): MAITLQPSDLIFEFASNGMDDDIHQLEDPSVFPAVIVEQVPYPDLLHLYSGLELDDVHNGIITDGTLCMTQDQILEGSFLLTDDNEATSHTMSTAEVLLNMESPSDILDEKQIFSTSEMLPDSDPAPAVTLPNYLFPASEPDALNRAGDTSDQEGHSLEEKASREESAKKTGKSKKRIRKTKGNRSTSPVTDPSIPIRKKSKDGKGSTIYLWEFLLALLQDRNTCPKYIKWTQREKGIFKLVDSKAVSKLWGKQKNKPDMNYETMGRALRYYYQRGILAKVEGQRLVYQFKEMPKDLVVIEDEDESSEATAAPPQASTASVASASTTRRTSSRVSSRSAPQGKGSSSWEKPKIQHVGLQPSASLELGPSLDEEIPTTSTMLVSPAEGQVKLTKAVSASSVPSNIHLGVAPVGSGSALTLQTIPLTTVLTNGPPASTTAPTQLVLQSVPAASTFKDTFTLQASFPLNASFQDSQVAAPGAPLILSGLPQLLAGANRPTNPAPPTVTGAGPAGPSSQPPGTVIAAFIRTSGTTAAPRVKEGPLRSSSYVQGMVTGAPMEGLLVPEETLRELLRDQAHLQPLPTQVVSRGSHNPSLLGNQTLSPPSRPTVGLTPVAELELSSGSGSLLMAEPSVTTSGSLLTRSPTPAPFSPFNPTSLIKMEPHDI
In short: as §1

[15] = target: T9, ELK4 (Homo sapiens, UniProt P28324-2 1-405); conditions: protein: recombinant; tags: N-terminal GST; dsDNA, one strand shown
T9 sequence: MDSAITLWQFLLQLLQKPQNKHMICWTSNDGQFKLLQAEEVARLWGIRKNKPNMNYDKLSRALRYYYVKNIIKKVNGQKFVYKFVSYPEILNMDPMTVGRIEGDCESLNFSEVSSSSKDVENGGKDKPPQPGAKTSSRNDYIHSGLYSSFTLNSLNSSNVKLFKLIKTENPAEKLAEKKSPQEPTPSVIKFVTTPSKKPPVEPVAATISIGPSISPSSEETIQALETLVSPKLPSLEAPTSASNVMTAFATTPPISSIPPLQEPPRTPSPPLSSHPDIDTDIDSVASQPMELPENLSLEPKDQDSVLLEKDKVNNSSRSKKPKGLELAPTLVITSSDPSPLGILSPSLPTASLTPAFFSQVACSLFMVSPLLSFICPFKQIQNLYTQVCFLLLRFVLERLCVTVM
In short: as §1

[16] = target: T10, ETV2 (Homo sapiens, UniProt O00321 1-342); conditions: protein: recombinant; tags: N-terminal GST; dsDNA, one strand shown
T10 sequence: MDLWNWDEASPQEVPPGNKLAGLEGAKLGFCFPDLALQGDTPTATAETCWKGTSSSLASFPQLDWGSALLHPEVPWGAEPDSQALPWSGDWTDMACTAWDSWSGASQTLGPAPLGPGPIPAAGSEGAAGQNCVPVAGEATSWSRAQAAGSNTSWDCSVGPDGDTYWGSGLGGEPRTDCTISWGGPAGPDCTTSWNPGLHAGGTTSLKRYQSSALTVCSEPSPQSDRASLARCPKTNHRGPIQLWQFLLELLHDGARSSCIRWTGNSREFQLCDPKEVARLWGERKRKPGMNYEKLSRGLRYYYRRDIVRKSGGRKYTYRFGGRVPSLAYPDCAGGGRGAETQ
In short: as §1

[17] = target: T11, ELF3 (Homo sapiens, UniProt P78545 1-371); conditions: protein: recombinant; tags: N-terminal GST; dsDNA, one strand shown
T11 sequence: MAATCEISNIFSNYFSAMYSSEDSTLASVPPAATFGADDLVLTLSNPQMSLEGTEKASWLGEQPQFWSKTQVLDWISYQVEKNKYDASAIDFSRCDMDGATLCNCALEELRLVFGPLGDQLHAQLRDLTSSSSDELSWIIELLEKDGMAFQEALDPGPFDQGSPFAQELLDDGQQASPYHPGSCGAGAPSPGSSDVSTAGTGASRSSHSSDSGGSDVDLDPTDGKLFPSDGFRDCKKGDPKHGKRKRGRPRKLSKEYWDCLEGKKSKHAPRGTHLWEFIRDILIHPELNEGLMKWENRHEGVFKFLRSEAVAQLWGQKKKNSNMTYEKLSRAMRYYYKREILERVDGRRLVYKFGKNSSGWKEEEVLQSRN
In short: as §1

[18] = target: CRX (Homo sapiens, UniProt O43186 1-299); conditions: protein: recombinant; tags: N-terminal GST; dsDNA, one strand shown
Sequence of CRX (O43186 whole entry): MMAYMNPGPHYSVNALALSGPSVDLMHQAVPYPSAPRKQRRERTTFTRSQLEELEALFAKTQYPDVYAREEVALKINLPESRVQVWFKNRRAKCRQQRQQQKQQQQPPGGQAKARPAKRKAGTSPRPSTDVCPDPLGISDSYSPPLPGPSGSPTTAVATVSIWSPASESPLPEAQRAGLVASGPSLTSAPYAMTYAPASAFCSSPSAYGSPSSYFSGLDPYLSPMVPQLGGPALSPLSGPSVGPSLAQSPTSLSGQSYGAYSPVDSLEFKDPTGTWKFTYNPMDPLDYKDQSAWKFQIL
In short: as §1

[19] = target: ETV1 (Homo sapiens, UniProt P50549 1-477); conditions: protein: recombinant; tags: N-terminal GST; dsDNA, one strand shown
Sequence of ETV1 (P50549 whole entry): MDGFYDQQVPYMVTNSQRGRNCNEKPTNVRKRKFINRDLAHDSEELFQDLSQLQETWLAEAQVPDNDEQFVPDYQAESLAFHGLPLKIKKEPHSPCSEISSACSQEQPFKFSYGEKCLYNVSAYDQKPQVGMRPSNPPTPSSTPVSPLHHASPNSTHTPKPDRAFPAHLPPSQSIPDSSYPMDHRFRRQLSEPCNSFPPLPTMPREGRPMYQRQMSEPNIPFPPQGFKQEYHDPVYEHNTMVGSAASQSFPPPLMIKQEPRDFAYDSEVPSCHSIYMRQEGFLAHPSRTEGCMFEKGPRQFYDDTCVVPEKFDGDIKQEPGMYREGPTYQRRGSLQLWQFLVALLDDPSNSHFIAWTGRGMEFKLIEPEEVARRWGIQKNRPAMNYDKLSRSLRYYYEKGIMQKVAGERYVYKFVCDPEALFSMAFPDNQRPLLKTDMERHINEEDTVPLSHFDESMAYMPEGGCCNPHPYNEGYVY
In short: as §1

Q: ATTTGG was tested. Which binding signal [1] did it give?
A: 1.44 fold enrichment (6-mer frequency, TF over GST control)

Q: And the binding signal [2]?
A: 1.33 fold enrichment (6-mer frequency, TF over GST control)

Q: What about the binding signal [3] of the same sequence?
A: 1.39 fold enrichment (6-mer frequency, TF over GST control)

Q: What about the binding signal [4] of the same sequence?
A: 1.36 fold enrichment (6-mer frequency, TF over GST control)

Q: And the binding signal [5]?
A: 1.36 fold enrichment (6-mer frequency, TF over GST control)

Q: And the binding signal [6]?
A: 1.35 fold enrichment (6-mer frequency, TF over GST control)

Q: And the binding signal [7]?
A: 1.38 fold enrichment (6-mer frequency, TF over GST control)

Q: What about the binding signal [8] of the same sequence?
A: 1.32 fold enrichment (6-mer frequency, TF over GST control)

Q: And the binding signal [9]?
A: 1.33 fold enrichment (6-mer frequency, TF over GST control)

Q: And the binding signal [10]?
A: 1.4 fold enrichment (6-mer frequency, TF over GST control)

Q: And the binding signal [11]?
A: 1.36 fold enrichment (6-mer frequency, TF over GST control)

Q: What about the binding signal [12] of the same sequence?
A: 1.5 fold enrichment (6-mer frequency, TF over GST control)

Q: What about the binding signal [13] of the same sequence?
A: 1.34 fold enrichment (6-mer frequency, TF over GST control)

Q: And the binding signal [14]?
A: 1.26 fold enrichment (6-mer frequency, TF over GST control)

Q: And the binding signal [15]?
A: 1.43 fold enrichment (6-mer frequency, TF over GST control)

Q: And the binding signal [16]?
A: 1.37 fold enrichment (6-mer frequency, TF over GST control)

Q: What about the binding signal [17] of the same sequence?
A: 1.44 fold enrichment (6-mer frequency, TF over GST control)

Q: And the binding signal [18]?
A: 1.73 fold enrichment (6-mer frequency, TF over GST control)

Q: What about the binding signal [19] of the same sequence?
A: 1.36 fold enrichment (6-mer frequency, TF over GST control)
